In PubChem BioAssay (NCI) one finds growth data, which are given here for 14 molecules.

Common to all, as to assay: NCI-60 one-dose screen, 48 h (100 = growth as untreated, 0 = no growth, -100 = all killed)
One experiment deals with BT-549 breast. The conditions noted are these: 10 µM unless noted.
In another experiment the test system is MDA-MB-435 melanoma. The conditions noted are these: 10 µM unless noted.
For the next experiment, the system named is SW-620 colon. The conditions noted are these: 10 µM unless noted.
Another experiment has as its system MCF7 breast.
The subject of the next experiment is HCT-116 colon. The following applies: 10 µM unless noted.
The subject of another experiment is HCC-2998 colon. The following applies: 10 µM unless noted.
A further experiment deals with KM12 colon. The conditions noted are these: 10 µM unless noted.

Values joined by “and” are separate entries in the source; they are usually repeats but may differ in a detail not shown here. Identical values can stand only once. The panel holds about 83,000 compounds, 20% with a hit somewhere; the sample as a whole holds those more often.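 Single-dose data. Exposure time 48 hours. Values below 10 considered active.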 Active and inactive are the calls of the source.

For `Cc1c(CC(=O)OCCO)cc(-c2ccc(Cl)cc2)n1-c1ccccc1`, the growth was 109% (inactive) with BT-549 breast; 98.7% (inactive) with MDA-MB-435 melanoma; 104% (inactive) with SW-620 colon; 93% (inactive) in the experiment with MCF7 breast (10 µM unless noted); 102% (inactive) in the experiment on HCT-116 colon; 118% (inactive) with HCC-2998 colon. For the same molecule, the growth in the experiment with KM12 colon is 99.1% (inactive).
For the molecule `CCN1CCN(CC(=O)Nc2nc3ccc(NCc4ccc(C)cc4)cc3s2)CC1`, the growth in the experiment with BT-549 breast was 88% (inactive); in the experiment on MDA-MB-435 melanoma it was -41.8% (active); in the experiment on SW-620 colon, 44.2% (inactive); in the experiment with MCF7 breast (10 µM unless noted), 35.6% (inactive); in the experiment with HCT-116 colon, 13% (inactive); in the experiment with HCC-2998 colon, 80.9% (inactive). For the same molecule, the growth with KM12 colon is 73% (inactive).
Turning to `O=C1CCc2c(sc3[nH]c(=S)n(Cc4ccc(Cl)cc4)c(=O)c23)C1`, the growth is -10.1% (active) with BT-549 breast; 11.3% (inactive) with MDA-MB-435 melanoma; 16.5% (inactive) with SW-620 colon; 6.24% (active) with MCF7 breast (10 µM unless noted); 5.99% (active) with HCT-116 colon; 4.16% (active) in the experiment with HCC-2998 colon. Besides, the growth in the experiment on KM12 colon is -45.8% (active).
As to `CCOC(=O)N(O)c1ccc(/C=C/c2ccccc2)cc1`, the growth in the experiment on BT-549 breast was 78.1% (inactive) and 69.9% (inactive); in the experiment on MDA-MB-435 melanoma, 84.6% (inactive) and 84.1% (inactive); in the experiment with SW-620 colon it was 60.2% (inactive) and 46.6% (inactive); in the experiment with MCF7 breast (10 µM unless noted), 8.37% (active) and 10.4% (inactive); in the experiment on HCT-116 colon, 11.2% (inactive) and 17.6% (inactive); in the experiment on HCC-2998 colon, 59.3% (inactive) and 66.4% (inactive). The growth with KM12 colon was 78.5% (inactive) and 64.9% (inactive).
With `NCCOCCOc1ccccc1`, the growth in the experiment on BT-549 breast is 106% (inactive); with MDA-MB-435 melanoma, 107% (inactive); in the experiment with SW-620 colon it was 102% (inactive); in the experiment on MCF7 breast (10 µM unless noted), 91.2% (inactive); in the experiment with HCT-116 colon, 99.4% (inactive); in the experiment with HCC-2998 colon it was 94.2% (inactive). Moreover, in the experiment on KM12 colon, the growth is 105% (inactive).
In the case of `CC(C)(C)CC(N)=O`, the growth in the experiment with BT-549 breast was 75.3% (inactive); with MDA-MB-435 melanoma, 109% (inactive); in the experiment with SW-620 colon, 102% (inactive); in the experiment on MCF7 breast (10 µM) it was 85.9% (inactive); in the experiment with MCF7 breast (100 µM), 85.2% (inactive) and 8.62% (active); in the experiment on HCT-116 colon, 93.6% (inactive). Moreover, the figures for the growth in the experiment on HCC-2998 colon and in the experiment on KM12 colon were 106% (inactive) and 109% (inactive), respectively.
With `O=C(O)c1ccccc1Cc1ccc(F)c2ccccc12`, the growth is 134% (inactive) and 106% (inactive) with BT-549 breast; 110% (inactive) and 109% (inactive) in the experiment on MDA-MB-435 melanoma; 105% (inactive) and 95.8% (inactive) with SW-620 colon; 99.2% (inactive) and 102% (inactive) with MCF7 breast (10 µM unless noted); 120% (inactive) and 101% (inactive) in the experiment on HCT-116 colon; 109% (inactive) and 103% (inactive) in the experiment with HCC-2998 colon. Moreover, in the experiment on KM12 colon, the growth was 103% (inactive) and 104% (inactive).
In the case of `COc1ccc(/C=C/C(=O)c2cc3c(N)c(C(=O)Nc4ccccc4Cl)sc3nc2C)cc1`, the growth is 59% (inactive) in the experiment on BT-549 breast; -61.6% (active) with MDA-MB-435 melanoma; 48.1% (inactive) with SW-620 colon; 17.2% (inactive) in the experiment on MCF7 breast (10 µM unless noted); 59% (inactive) in the experiment on HCT-116 colon; 51.3% (inactive) in the experiment with HCC-2998 colon. The growth with KM12 colon is 51.6% (inactive).
For the molecule `Cc1nonc1-c1ccc2c(c1)OCO2`, the growth was 111% (inactive) and 115% (inactive) in the experiment with BT-549 breast; 89.9% (inactive) and 109% (inactive) in the experiment on MDA-MB-435 melanoma; 105% (inactive) and 107% (inactive) with SW-620 colon; 99.6% (inactive) and 98.3% (inactive) in the experiment with MCF7 breast (10 µM unless noted); 112% (inactive) and 98.5% (inactive) with HCT-116 colon; 100% (inactive) and 107% (inactive) in the experiment with HCC-2998 colon. Besides, the growth with KM12 colon is 95.4% (inactive) and 116% (inactive).
As to `CC1=CC=C(NC(=O)/C=C/c2ccccc2)CC1Nc1nccc(-c2cccnc2)n1` (centres undefined), the growth was 74.5% (inactive) in the experiment on BT-549 breast; -48.5% (active) in the experiment with MDA-MB-435 melanoma; 27% (inactive) in the experiment on SW-620 colon; 18% (inactive) with MCF7 breast (10 µM unless noted); 14.5% (inactive) in the experiment on HCT-116 colon; 70.5% (inactive) in the experiment on HCC-2998 colon. The growth with KM12 colon was 26.4% (inactive).
Take `CN1C(=O)N(C)C2(c3ccccc3)N(CC(=O)Nc3ccccc3O)C(=O)NC12c1ccccc1` (centres undefined): the growth with BT-549 breast is 104% (inactive); in the experiment with MDA-MB-435 melanoma, 106% (inactive); with SW-620 colon, 97.4% (inactive); with MCF7 breast (10 µM unless noted), 101% (inactive); in the experiment with HCT-116 colon, 98.3% (inactive); in the experiment on HCC-2998 colon, 118% (inactive). In addition, the growth in the experiment with KM12 colon was 105% (inactive).
On to `COC(=O)N/N=C/c1c[n+]([O-])c2ccccc2[n+]1[O-]`, for which the growth with BT-549 breast is 108% (inactive); in the experiment with MDA-MB-435 melanoma it was 96.4% (inactive); in the experiment on SW-620 colon, 103% (inactive); in the experiment with MCF7 breast (10 µM unless noted), 93.6% (inactive); with HCT-116 colon it was 104% (inactive); in the experiment with HCC-2998 colon it was 104% (inactive). In the experiment with KM12 colon, the growth was 103% (inactive).
Consider `COc1ccc(/C=C2\COc3ccc(O)c(O)c3C2=O)c(OC)c1OC`, for which the growth in the experiment with BT-549 breast is 46.9% (inactive); in the experiment on MDA-MB-435 melanoma, 8.59% (active); with SW-620 colon, 9.64% (active); with MCF7 breast (10 µM unless noted) it was 14.8% (inactive); in the experiment on HCT-116 colon, 14.6% (inactive); in the experiment with HCC-2998 colon, 65.6% (inactive). In the experiment on KM12 colon, the growth is 33.5% (inactive).
For the molecule `O=C1C=C(Nc2ccccc2)c2ncccc2C1=O`, the growth in the experiment with BT-549 breast was -94.4% (active); with MDA-MB-435 melanoma, -95.3% (active); in the experiment with SW-620 colon it was -70.6% (active); in the experiment with MCF7 breast (10 µM unless noted), -52.2% (active); in the experiment on HCT-116 colon it was -87.9% (active); with HCC-2998 colon it was -89.1% (active). For the same molecule, in the experiment on KM12 colon, the growth was -67.3% (active).
